Screening data (PubChem BioAssay)
This excerpt belongs to a sample that is enriched for hits.
IMPase Li cell – cell-permeable IMPase inhibitors with lithium potentiation; Potency, µM (top dose mostly 59.4 µM), for inactives: at the highest dose activity, negative = IMPase inhibition, most hits filed as inhibitors; 0.35% of 210,000 active; CHO-M1 cells, IP1 TR-FRET (IP-One), carbachol + lithium;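 note: IP1 builds up when IMPase is blocked and the TR-FRET signal falls; plate controls were basal vehicle for no effect and high inhibitor control for full effect; nearly all actives have a fitted effect of over 50% in size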
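CHO-M1, 2000 cells/well, 16–30 h culture; cpd + low Li+, 30 min 37C; lysis with d2-IP1/Eu-anti-IP1 Ab, 10 min RT; TR-FRET 665/620 ratio and 620 channel; AC50 via Hill.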
GoLoco inh red – blocks human Gai1 binding to RGS12 GoLoco peptide, red readout; Gai1:RGS12 GoLoco peptide FP, rhodamine, 10 min; AID 880; P63096; 0.44% of 230,000 active; Potency, µM (series often up to 61.6 µM), inactives show at the highest dose activity, negative = inhibition, actives largely listed as inhibitors; active = well fitted inhibition curve with a large enough effect, not every such curve was filed as active; inactive = no such curve, though single readings can be large or run the other way; note: nearly all actives have a fitted effect of over 30% in size
NPSR antagonist – blocks cAMP signaling of the human neuropeptide S receptor | Q6W5P4 | CHO-NPSR cells, cAMP TR-FRET, antagonist mode | Potency, µM (highest dose often 38.3 µM), for inactives: at the highest dose activity change, negative = inhibition, actives largely listed as inhibitors | 1% of 220,000 active | AID 1461; note: nearly all actives have a fitted effect of over 50% in size
Tb PFK block – blocks T. brucei phosphofructokinase; T. brucei PFK, ADP-Glo luminescence; AID 485367; Potency, µM (highest dose often 57.5 µM), for the others: at the highest dose activity, negative = inhibition, most hits filed as inhibitors; 0.17% of 330,000 active; O15648;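 note: 0% = uninhibited 1x PFK enzyme wells and -100% = no-enzyme wells; nearly all actives have a fitted effect of over 60% in size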
Target sequence (O15648 whole entry, looked up): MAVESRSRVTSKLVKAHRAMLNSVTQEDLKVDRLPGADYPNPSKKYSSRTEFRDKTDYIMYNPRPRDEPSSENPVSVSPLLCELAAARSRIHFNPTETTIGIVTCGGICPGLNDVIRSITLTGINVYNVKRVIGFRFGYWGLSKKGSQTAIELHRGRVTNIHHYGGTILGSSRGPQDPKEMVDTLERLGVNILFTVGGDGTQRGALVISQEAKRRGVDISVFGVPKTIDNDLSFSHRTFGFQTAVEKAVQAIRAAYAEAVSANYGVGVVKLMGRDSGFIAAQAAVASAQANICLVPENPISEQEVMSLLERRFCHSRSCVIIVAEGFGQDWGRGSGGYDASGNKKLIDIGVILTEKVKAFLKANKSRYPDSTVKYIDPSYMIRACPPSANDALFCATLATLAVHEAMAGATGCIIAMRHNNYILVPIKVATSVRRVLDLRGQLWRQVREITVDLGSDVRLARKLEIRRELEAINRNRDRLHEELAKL
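1.25 nM PFK with 0.5 mM F6P and 0.1 mM ATP in 0.1 M TEA pH 8.0, 5 mM MgCl2, incubated 45 min at room temperature; ADP measured by ADP-Glo luminescence; compounds titrated up to 57 uM.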
MBNL1-CUG inh – inhibitors of human MBNL1 binding to CUG repeat RNA. Potency, µM (highest dose often 57.5 µM), without a hit: at the highest dose activity change, negative = inhibition, actives largely listed as inhibitors. AID 2675. 0.036% of 280,000 active. TR-FRET MBNL1-His/biotin-(CUG)12 binding, 665/545 ratio; active = well fitted inhibition curve with a large enough effect in the signal ratio, with a control signal flat, not every such curve was filed as active; inconclusive = small, poorly fitted or top-dose-only effect, or effect the other way, or a change in a side signal; inactive = no such curve, though single readings can be large or run the other way; the % refers to the signal ratio
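Compound titration spanned 92 nM–58 uM against the MBNL1-His/biotin-(CUG)12 complex. After 60 min at room temperature with 5 nM streptavidin-XL665 and 0.055 ng/ul terbium anti-His, ratiometric 665/545 nm emission (Ex 340 nm) normalized to controls.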
The depositor's hits bear a star; ? = inconclusive; . = not tested or not shown; ! = not active in a repeat; [ ] = dose if it differs, or a comment. Unless noted, calls come from the whole dose curve; as a rule, active = well fitted curve in the direction sought with a large enough effect; inconclusive = small, poorly fitted or top-dose-only effect, or another doubt; inactive = no such curve, though single readings can be large; an effect the other way counts as inactive or inconclusive. Unless noted, % is set by controls: 0 for no effect and ±100 for the full control effect; potency is the fitted concentration of half-maximal effect.

SMILES	IMPase Li cell	GoLoco inh red	NPSR antagonist	Tb PFK block	MBNL1-CUG inh
O=C(/C=C/c1cccs1)Nc1nc(-c2ccccc2)cs1	34.5%[38.3 µM]	-7.3%	-16.7%[46.1 µM]	-0.3%	1.3%
O=C(NO)c1ccccc1	15.1%	28.2µM*	.	.	.
CC1(C)Cc2ccccc2/C(=C/C(=O)N2CCCCCC2)N1	47.5%[38.3 µM]	7.4%	7.94µM*	-4.2%	3.6%
O=C(CCCN1C(=O)c2ccccc2C1=O)Nc1c2c(nc3c1CCC3)CCC2	11.2µM*	-0.2%	-7.0%[46.1 µM]	-0.5%	3.5%
COc1ncc2nc(-c3ccc(F)cc3)c(=O)n(CCc3ccccc3)c2n1	14.1µM*	-5.9%	.	.	.
O=C(NC(Nc1ncc(S(=O)(=O)c2ccc([N+](=O)[O-])cc2)s1)(C(F)(F)F)C(F)(F)F)c1ccc(Cl)cc1	23.8%[38.3 µM]	-0.6%	12.6µM*	-7.3%	?
CS(=O)c1nc(-c2ccc(Br)cc2)cc(-c2ccccc2)c1C#N (stereo not drawn)	27.5%[38.3 µM]	2.5%	12.6µM*	14.5%	8.0%
O=C1C(c2ccnc3ccccc23)=C(O)c2ccccc21	7.4%	6.2%	0.7%[46.1 µM]	-2.6%	15.6%
CNc1nc(-c2cccnc2)nc2ccccc12	-1.0%	8.7%	.	.	.
COC(=O)c1ccccc1S(=O)(=O)NNC(=O)C12CC3CC(CC(C3)C1)C2	.	.	.	0.8%	.
CCC/C=C(\CCC)C(NS(=O)(=O)c1cccc2cccnc12)c1ccc(-c2ccccc2)cc1 (stereo not drawn)	-9.6%	-11.2%	.	.	.
CC(=O)Nc1ccc(NC(=O)CCCCCN2C(=O)c3ccccc3C2=O)cc1	28.6%[38.3 µM]	-2.0%	-4.8%[46.1 µM]	-4.8%	4.0%
Cn1c(C(=O)OCC(=O)NCc2cccs2)cc2sccc21	14.1µM*	4.3%	17.7%[46.1 µM]	-0.9%	29.1%
COc1cc2cc(Br)cc(Br)c2nc1C	12.6µM*	-24.6%	?	-6.6%	?
COc1nc(-c2ccccc2)cc(-c2ccc3c(c2)OCO3)c1C#N	.	-6.0%	50.8%	0.9%	-3.3%
CNc1cc(-c2ccccc2C(F)(F)F)ncn1	-2.9%	6.3%	.	.	.
COCC(=O)Nc1ncc(S(=O)(=O)c2ccc([N+](=O)[O-])cc2)s1	2.4%	8.4%	10.5%	-0.8%	?
Cc1ccc2c(N)c(C)ccc2c1	-10.1%[38.3 µM]	7.3%	11.4%[46.1 µM]	2.3%	11.9%
Cc1ccc(C)c(NC(=O)CN(C)C(=O)Cn2c(=O)oc3ccccc32)c1	.	.	.	-4.9%	.
CC(=O)c1cccc(NC(=O)CCNC(=O)c2cccc(C)c2)c1	.	.	.	-4.9%	-4.2%
Cc1cc2ccccc2n1CCNC(=O)c1ccc(Br)o1	-7.8%	22.4µM*	28.1%	-1.2%	10.6%
CCOCCCN(C(=O)Cn1nnc(-c2ccc(OC)c(OC)c2)n1)C(C(=O)NCC1CCCO1)c1ccc(F)cc1 (stereo not drawn)	.	.	.	2.4%	-10.2%
CCCCn1c(/C=N/Nc2nc3ccccc3[nH]2)nc2ccccc21	31.0%	-2.6%	12.6µM*	-0.3%	5.6%
Cc1ccc(Sc2c(O)c3ccccc3n(C)c2=O)cc1	10µM*	-3.1%	-23.5%	-1.9%	11.9%[11.5 µM]
c1ccc2[nH]c(-c3ccnc4ccccc34)nc2c1	-9.1%[38.3 µM]	25.1µM*!	8.9%[46.1 µM]	-1.8%	?
SMILES	IMPase Li cell	GoLoco inh red	NPSR antagonist	Tb PFK block	MBNL1-CUG inh
Cc1cccn2c(=O)nc(SCC(=O)NCc3ccccc3)nc12	.	.	.	-2.7%	.
CC[C@H](C(=O)c1cccs1)C(O)(C(F)(F)F)C(F)(F)F	6.9%	5.1%[14.2 µM]	.	.	.
CCc1ccc(CNc2ccc(O)cc2)cc1	99.3%[38.3 µM]	14.1µM*	-20.0%[46.1 µM]	-18.1%	?
Cc1ccc(SSc2cc(C)ccc2N)c(N)c1	.	.	.	21.3µM*	.
COC(=O)c1ccc2c(=O)n(CC3CCCO3)c(SCC(=O)Nc3ccccc3Cl)nc2c1 (stereo not drawn)	-5.3%[38.3 µM]	4.4%	-16.5%[46.1 µM]	0.0%	-9.5%
CSc1nc(C(C)C)ccc1CNC(=O)CC(C)c1ccccc1 (stereo not drawn)	.	.	.	-8.8%	-6.0%
COc1ccc(CSCC(=O)N/N=C/c2ccccc2O)cc1	-2.7%	23.3%	-5.9%	-3.6%	5.4%
Clc1ccc(N2CCN(c3ncnc4c3oc3ccccc34)CC2)cc1	10µM*	4.3%	-4.8%[46.1 µM]	1.7%	53.2%
COc1cc(OC)c(S(=O)(=O)N2CCOCC2)cc1S(=O)(=O)N1CCOCC1	.	.	.	?	-1.7%
COc1ccc2c(c1)O[C@@H](c1cccc(C(F)(F)F)c1)[C@H](OC(=O)NCCOc1ccccc1)C2=O	12.6%	-0.4%	.	.	.
CCC1(C)Cc2ccccc2-c2[nH]c(=S)[nH]c(=O)c21 (stereo not drawn)	.	.	.	1.2%	?
COc1cc(/C=C2/CCC/C(=C\c3cc(O)c(OC)c(Cl)c3)C2=O)cc(Cl)c1O	13.8%[38.3 µM]	52.2%	7.94µM*	-2.7%	14.0%
S=C(Nc1ccc(Nc2ccccc2)cc1)Nc1ccccn1	13.7%	31.8%	-40.7%	-0.3%	1.1%
O=[N+]([O-])c1ccc(Sc2cccc3cccnc23)c([N+](=O)[O-])c1	23.7%[38.3 µM]	11.3%	3.16µM*	-4.5%	?
N#Cc1c(-c2ccc3c(c2)OCO3)ccn2nc(-c3cccc(C(F)(F)F)c3)nc12	12.6µM*	27.1%	-20.5%[46.1 µM]	4.6%	96.1%
O=C(O)CNCCc1ccccc1	4.8%	-4.8%[14.2 µM]	.	.	.
CCCCC/C=C\C\C=C/C=C/C=C/[C@@H](SC[C@H](N)C(=O)NCC(=O)O)[C@@H](O)CCCC(=O)O	-11.5%	-2.0%	.	.	.
CCOP(=O)(c1ccccc1)c1nc(-c2ccccc2C)oc1N1CCCCC1 (stereo not drawn)	15.3%[38.3 µM]	9.6%	10µM*	2.2%	-2.9%
COCCNC(=O)C(c1cccs1)N(C(=O)Cn1nnc2ccccc21)c1cccc(C)c1 (stereo not drawn)	-0.6%[38.3 µM]	3.4%	-23.4%[46.1 µM]	0.2%	0.7%
N#C/C(=N\Nc1ccc(Cl)cc1)C(=O)c1ccccc1	45.3%[38.3 µM]	-8.2%	12.6µM*	-1.4%	3.7%
N#CCCn1c(=O)c(-c2ccccc2)nc2cnc(OCc3ccccc3)nc21	11.2µM*	4.4%	.	.	.
NCCCC(N)CC(=O)NCC1NC(=O)C(CO)NC(=O)C(N)CNC(=O)C(C2CCN=C(N)N2)NC(=O)/C(=C\NC(N)=O)NC1=O (stereo not drawn)	6.1%	4.0%	.	.	.
CCCc1n(CC(O)COC2CCCCC2)c2ccccc2[n+]1C (stereo not drawn)	20.0%	6.9%	8.6%	22.9%	1.7%
COc1ccccc1N1CCN(/N=C/c2cc(OC)c(O)c(OC)c2)CC1	26.1%	2.82µM*	-3.5%	-1.0%	.
CC(C)c1ccc(/C=C2\Oc3c(ccc(O)c3CN3CCN(C)CC3)C2=O)cc1	2.2%	-2.6%	10µM*	-2.9%	?
